Experiment [1] in a line: compound effects on lung adenocarcinoma cell viability – A549, calcein-AM fluorescence, 48 h, basal, profiling panel (AID 1162). Further: test concentration not given here. The note with it: higher = more signal.
Experiment [2] can be described thus: compound effects on differentiated 3T3-L1 adipocyte viability – cell-based, 3T3-L1 adipocytes, calcein-AM fluorescence, 48 h, basal, profiling panel (AID 1163). Further: test concentration not given here. The note with it: 3T3-L1 adipocytes viability, higher = more signal.
Experiment [3] can be described thus: compound effects on hepatocellular carcinoma cell viability – HepG2, calcein-AM fluorescence, 48 h, basal, profiling panel (AID 1164). Further: test concentration not given here. Particulars: higher = more signal.
Experiment [4] can be described thus: compound effects on multiple myeloma cell viability – MM1S, calcein-AM fluorescence, 48 h, basal, profiling panel (AID 1165).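 Further: viability of MM1S multiple myeloma cells under basal unstimulated conditions; test concentration not given here.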 The note with it: higher = more signal.
Experiment [5] can be described thus: calcein-AM signal in unstimulated myeloma cells – cell-based, calcein-AM fluorescence, 48 h, PK04 Diversity Set, profiling panel (AID 1166).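 Further: cells grown under basal conditions without added stimulus; test concentration not given here.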 Particulars: RPMI8226 myeloma viability, higher = more signal.
The nature of experiment [6]: JC-1 mitochondrial signal, unstimulated HepG2 cells – cell-based, JC-1 fluorescence, 24 h, 100 nL compound, profiling panel (AID 1167). Further: test concentration not given here. The note with it: HepG2 mitochondrial potential, higher = more signal.
Experiment [7] is described as follows: JC-1 mitochondrial signal, unstimulated adipocytes – cell-based, JC-1 fluorescence, 3T3-L1 adipocytes, 24 h, 100 nL compound, profiling panel (AID 1168). Further: test concentration not given here. Particulars: JC-1 mitochondrial fluorescence, higher = more signal, called active from +8 up or from −8 down.
Experiment [8] in a line: JC-1 mitochondrial signal, unstimulated myeloma cells – cell-based, JC-1 fluorescence, RPMI8226, 24 h, 100 nL compound, profiling panel (AID 1169). Further: test concentration not given here. The note with it: JC-1 mitochondrial potential fluorescence, higher = more signal.
Experiment [9] can be described thus: JC-1 mitochondrial signal, unstimulated MM1S myeloma – cell-based, JC-1 fluorescence, 24 h, 100 nL compound, profiling panel (AID 1170). Further: test concentration not given here. Particulars: MM1S mitochondrial potential, higher = more signal.
Experiment [10] in a line: resazurin metabolic signal in A549 cells – cell-based, resazurin fluorescence, 24 h, PK04 Diversity Set, profiling panel (AID 1171). Further: test concentration not given here. The note with it: A549 viability, higher = more signal, called active from +8 up or from −8 down.
Experiment [11] is described as follows: resazurin metabolic signal in HepG2 cells – cell-based, resazurin fluorescence, 24 h, PK04 Diversity Set, profiling panel (AID 1172). Further: test concentration not given here. The note with it: HepG2 viability, higher = more signal. A general note: Alamar Blue is a resazurin reagent that responds to reducing activity.
A short description of experiment [12]: budding yeast growth changes without added modifier – OD600, strain BY4716, 24 h, basal condition, primary screen (AID 1173). Particulars: S. cerevisiae BY4716 growth, OD600, 24 h; higher = more signal, called active from +8 up or from −8 down.
Experiment [13] in a line: viability profiling in MM1S myeloma cells – cell-based, resazurin fluorescence, basal, 24 h, PK04 Diversity Set, profiling panel (AID 1174). Further: test concentration not given here. Particulars: higher = more signal, called active from +8 up or from −8 down.
The target of experiment [14] is Dihydroorotate dehydrogenase (quinone), mitochondrial (Plasmodium falciparum (isolate 3D7)) (UniProt Q08210). Nature of the experiment: inhibition of P. falciparum DHODH – biochemical, C-terminal His tag, absorbance 600 nm, primary screen (AID 1175).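 Further: recombinant parasite enzyme with a five histidine tag at its C terminus; test concentration not given here.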 Particulars: PfDHODH enzyme, DCIP absorbance 600 nm; higher = more signal, called active from +8 up or from −8 down.
Dihydroorotate dehydrogenase (quinone), mitochondrial (Plasmodium falciparum (isolate 3D7)), sequence (Q08210 whole entry, looked up): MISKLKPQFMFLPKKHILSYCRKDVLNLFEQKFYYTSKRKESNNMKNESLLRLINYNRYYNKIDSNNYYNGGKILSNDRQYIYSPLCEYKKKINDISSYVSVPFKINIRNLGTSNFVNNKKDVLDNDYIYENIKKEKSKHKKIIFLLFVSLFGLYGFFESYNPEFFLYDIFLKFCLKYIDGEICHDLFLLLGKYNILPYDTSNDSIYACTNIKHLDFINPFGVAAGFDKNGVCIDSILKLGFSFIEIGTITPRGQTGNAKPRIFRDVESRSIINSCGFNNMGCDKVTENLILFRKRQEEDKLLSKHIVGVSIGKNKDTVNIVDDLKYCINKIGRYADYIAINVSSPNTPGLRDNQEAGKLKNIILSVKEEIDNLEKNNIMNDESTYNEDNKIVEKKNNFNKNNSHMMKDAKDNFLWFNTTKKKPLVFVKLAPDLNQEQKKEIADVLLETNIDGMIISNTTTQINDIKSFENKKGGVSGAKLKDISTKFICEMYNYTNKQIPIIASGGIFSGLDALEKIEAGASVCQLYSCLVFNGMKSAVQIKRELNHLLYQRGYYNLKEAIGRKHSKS
The nature of experiment [15]: inhibition of PAO1 biofilm formation – strain PAO1, LB-PBS medium, absorbance 600 nm, primary screen (AID 1176). Further: test concentration not given here. The note with it: P. aeruginosa PAO1 growth/biofilm, A600, 12 h; higher = more signal.
Experiment [16] can be described thus: growth modulation of vineyard yeast isolate – strain RM11-1a, OD600, basal, 24 h, primary screen (AID 1177).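 Further: cultures grown under basal conditions with no added stressor; test concentration not given here.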 Particulars: S. cerevisiae RM11-1a growth, OD600, 24 h; higher = more signal, called active from +8 up or from −8 down.
The nature of experiment [17]: growth of efflux-deficient E. coli DRC39 – strain DRC39, OD650, 24 h, E. coli filamentation inducers, primary screen (AID 1178).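 Further: growth measured as culture turbidity by optical density at 650 nm; test concentration not given here.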 The note with it: E. coli DRC39 acrAB, higher = more signal, called active from +8 up or from −8 down.
The nature of experiment [18]: growth of efflux-deficient E. coli DRC39 – strain DRC39, OD650, 48 h, E. coli filamentation inducers, primary screen (AID 1179).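 Further: screen aims at cell division blockers that make cells filament.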 The note with it: E. coli DRC39 delta-acrAB growth, higher = more signal, called active from +8 up or from −8 down.
Experiment [19] is described as follows: viability profiling in RPMI8226 myeloma cells – cell-based, resazurin fluorescence, basal, 24 h, PK04 Diversity Set, profiling panel (AID 1180).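 Further: RPMI8826 multiple myeloma cell line at 5000 cells per well; test concentration not given here.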 Particulars: higher = more signal.
The target of experiment [20] is E3 ubiquitin-protein ligase XIAP (Homo sapiens) (UniProt P98170). Kind of experiment: small molecules binding XIAP protein – biophysical, small-molecule microarray, fluorescence 635 nm, primary screen (AID 1181).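 Further: score merges 667 nm emission and signal to noise over triplicate slides.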 Particulars: higher = more signal.
E3 ubiquitin-protein ligase XIAP (Homo sapiens), sequence (P98170 whole entry, looked up): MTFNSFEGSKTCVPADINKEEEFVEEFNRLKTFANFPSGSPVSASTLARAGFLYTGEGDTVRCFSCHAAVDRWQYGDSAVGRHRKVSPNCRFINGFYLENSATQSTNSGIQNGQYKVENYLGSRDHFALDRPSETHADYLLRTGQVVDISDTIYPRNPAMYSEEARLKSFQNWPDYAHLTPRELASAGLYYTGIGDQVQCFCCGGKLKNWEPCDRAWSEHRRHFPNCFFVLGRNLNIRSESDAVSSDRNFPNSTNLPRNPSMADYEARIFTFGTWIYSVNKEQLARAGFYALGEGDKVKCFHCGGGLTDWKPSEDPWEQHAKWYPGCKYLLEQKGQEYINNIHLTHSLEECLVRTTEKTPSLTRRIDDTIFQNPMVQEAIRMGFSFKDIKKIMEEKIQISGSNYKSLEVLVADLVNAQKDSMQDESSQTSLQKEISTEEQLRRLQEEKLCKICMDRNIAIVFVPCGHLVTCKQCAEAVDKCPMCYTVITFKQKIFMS

Active and inactive are the calls of the source. Unless noted, how the calls were made is not given here.

For the compound `CC(C)[Si](C#Cc1ccccc1)(O[C@H](c1ccccc1)c1cn(Cc2ccccc2)nn1)C(C)C`, the z-score in experiment [1] was -1.6; in experiment [2], -0.433; in experiment [3] it was -2.13; in experiment [4], -1.8; in [5] it was -2.46; in experiment [6], -1.19. Further, the z-score in [7] is 0.24 (inactive); in [8], -0.425; in [9], -0.0328; in experiment [10] it was -0.486 (inactive); in experiment [11], -0.001; in [12], -16.7 (active). Also, the z-score in experiment [13] was 0.141 (inactive); in experiment [15], -0.571 (inactive); in experiment [16], -0.282 (inactive); in [17], 1.67 (inactive); in experiment [18], 0.79 (inactive); in [19], 0.253. Moreover, the composite z-score in [14] was -1.03 (inactive); in [20], -0.516.

Regarding `O=C1NC(=O)C2C1C=CC(C(O)C1CCCCC1)N2Nc1ccccn1` (stereo not given), the z-score in experiment [1] is -1.05; in experiment [2], -0.608; in [3] it was -0.484; in experiment [4], -0.0776; in experiment [5], -0.76; in experiment [6] it was -1.45. The z-score is -0.894 (inactive) in experiment [7]; -0.573 in experiment [8]; -0.9 in experiment [9]; -0.606 (inactive) in experiment [10]; -0.864 in [11]; 0.876 (inactive) in [12]. The z-score in experiment [13] was -1.27 (inactive); in experiment [15], 2.68 (inactive); in experiment [16] it was 0.209 (inactive); in [17], -1.02 (inactive); in experiment [18], -0.286 (inactive); in experiment [19] it was -1.33. In addition, the composite z-score in [14] is 0.583 (inactive); in [20] it was -0.0663.

For the compound `COc1c(C)cc(-c2nc(-c3ccccc3)c3c(c2C)CO[Si]3(C(C)C)C(C)C)cc1C`, the z-score was -0.926 in experiment [1]; -1.12 in experiment [2]; -0.518 in experiment [3]; -0.532 in [4]; -0.931 in experiment [5]; -0.175 in [6]. Moreover, the z-score in experiment [7] was -1.19 (inactive); in experiment [8], 0.379; in experiment [9], -0.294; in experiment [10], 1.44 (inactive); in experiment [11], 1.16; in experiment [12], 0.709 (inactive). For the same compound, the z-score in [13] is 0.032 (inactive); in experiment [15] it was 0.845 (inactive); in experiment [16], -0.0161 (inactive); in [17], 0.187 (inactive); in [18], 0.135 (inactive); in experiment [19], 0.199. For the same compound, the composite z-score is 0.08 (inactive) in experiment [14] and 0.53 in experiment [20].

Take `CCCCC(=C=CC[C@H](O)c1ccccc1OCCO)CCO`: the z-score was -0.341 in experiment [1]; -0.358 in experiment [2]; 0.285 in experiment [3]; -0.0455 in experiment [4]; -0.857 in experiment [5]; -0.95 in experiment [6]. Besides, the z-score was 0.101 (inactive) in experiment [7]; -0.193 in experiment [8]; -0.434 in experiment [9]; 0.356 (inactive) in experiment [10]; -0.259 in experiment [11]; -1.3 (inactive) in experiment [12]. The z-score was 0.189 (inactive) in [13]; 0.755 (inactive) in experiment [15]; 0.493 (inactive) in [16]; -0.295 (inactive) in experiment [17]; -0.224 (inactive) in experiment [18]; -0.0336 in experiment [19]. Further, the results for the composite z-score in [14] and in [20] were -0.228 (inactive) and -0.223, respectively.

For the compound `CCCCC=C[C@@H](NC(=O)C(C)(C)C)c1ccccc1`, the z-score is -2.66 in experiment [1]; -0.688 in [2]; -5.19 in experiment [3]; -3.26 in experiment [4]; -4.72 in experiment [5]; -4.78 in experiment [6]. In addition, the z-score is -0.576 (inactive) in experiment [7]; -0.895 in experiment [8]; -2.82 in experiment [9]; -0.938 (inactive) in experiment [10]; -1.12 in experiment [11]; 2.43 (inactive) in [12]. Besides, the z-score in experiment [13] is -2.58 (inactive); in experiment [15] it was 0.563 (inactive); in experiment [16], 2.07 (inactive); in experiment [17], -0.275 (inactive); in [18], -0.0819 (inactive); in [19] it was -3.59. The figures for the composite z-score in experiment [14] and in experiment [20] were 0.507 (inactive) and -0.0095, respectively.

Turning to `COc1ccc([Si](C)(C)[C@H]2[C@H](CCO)O[C@@]3(C(=O)N(Cc4ccccc4)c4ccc(NC(=O)[C@H](C)O)cc43)[C@@H]2C)cc1`, the z-score was -1.88 in experiment [1]; -1.49 in experiment [2]; -4.52 in experiment [3]; -2.62 in [4]; -4.31 in [5]; -2.86 in experiment [6]. Also, the z-score in experiment [7] is 0.364 (inactive); in experiment [8] it was -0.961; in [9], -2.39; in experiment [10], -3.18 (inactive); in [11], -4.02; in [12] it was 0.478 (inactive). Moreover, the z-score in [13] was -7.25 (inactive); in [15], 1.7 (inactive); in experiment [16], 4.58 (inactive); in experiment [17], 1.23 (inactive); in experiment [18] it was 0.723 (inactive); in experiment [19], -5.45. The composite z-score was 1.18 (inactive) in experiment [14] and 0.0153 in experiment [20].

Consider `C=CCOC(=O)[C@H]1[C@@H]2C(=O)O[C@@H](c3ccccc3)[C@@H](c3ccccc3)N2[C@@H](c2ccc(OCCOC(=O)[C@H]3C[C@H]4C(=O)NCC(=O)N4[C@H]3c3cccc(OCCO)c3)cc2)[C@]12C(=O)Nc1ccc(I)cc12`, for which the z-score is 0.0164 in [1]; 0.656 in experiment [2]; 0.902 in experiment [3]; -0.223 in [4]; 0.491 in experiment [5]; -0.777 in experiment [6]. The z-score in experiment [7] is -0.00167 (inactive); in experiment [8] it was -0.554; in experiment [9], -1.28; in experiment [10] it was 0.592 (inactive); in experiment [11], -0.199; in experiment [12], 1.18 (inactive). Moreover, the z-score in [13] is 0.265 (inactive); in experiment [15] it was 1.88 (inactive); in experiment [16], 1.5 (inactive); in experiment [17], -0.274 (inactive); in [18], 0.765 (inactive); in [19], 0.973. Besides, the results for the composite z-score in [14] and in [20] were 0.603 (inactive) and 0.0431, respectively.

`COc1cccc(C)c1NC(=O)O[C@H]1[C@H](OC(=O)Nc2ccccc2)[C@@H](OC(=O)Nc2ccccc2)[C@@H](OC)O[C@@H]1CO`: the z-score in experiment [1] was -1.86; in experiment [2], 0.861; in experiment [3] it was -1.9; in experiment [4], -2.59; in experiment [5], -3.26; in experiment [6] it was -0.702. Also, the z-score was 1.17 (inactive) in [7]; -1.05 in experiment [8]; 0.0418 in experiment [9]; -3.49 (inactive) in experiment [10]; -2 in experiment [11]; 0.748 (inactive) in experiment [12]. For the same compound, the z-score is -3.79 (inactive) in [13]; 1.28 (inactive) in experiment [15]; 2.78 (inactive) in experiment [16]; 0.655 (inactive) in experiment [17]; -0.667 (inactive) in experiment [18]; -2.85 in [19]. The composite z-score in experiment [14] is -0.0526 (inactive); in [20] it was 0.06.

In the case of `[N-]=[N+]=Nc1ccccc1C[C@]1(C(=O)N2CCCCC2)N=C(c2ccc(OCCCO)cc2)O[C@H]1c1ccccc1`, the z-score in experiment [1] was -0.786; in [2] it was 0.0946; in experiment [3], 0.014; in [4], -3.29; in [5], -4.3; in experiment [6] it was 0.839. Also, the z-score in [7] is 0.231 (inactive); in experiment [8] it was -1.2; in [9], -2.15; in experiment [10] it was -0.676 (inactive); in [11], -0.256; in experiment [12], -1.04 (inactive). In addition, the z-score in experiment [13] is -2.4 (inactive); in experiment [15], 0.522 (inactive); in [16], 0.864 (inactive); in [17], 0.463 (inactive); in experiment [18] it was 0.647 (inactive); in experiment [19], -2.06. Further, the composite z-score was -0.343 (inactive) in experiment [14] and -0.102 in [20].

The values above are taken from PubChem BioAssay.
